Results filed as inconclusive are left out. Values without a mark were called inactive. Calls of active or inactive are those of the source. Calls come from the whole dose curve; as a rule, active = well fitted cell-killing curve with a large enough effect; inconclusive = small, poorly fitted or top-dose-only effect, or effect the other way; inactive = flat fitted curve, though single readings scatter.
Test: qHTS for Inhibitors of ATXN expression: Validation of Cytotoxic Assay (AID 588349)
Details: cytotoxicity counter-screen for ATXN expression inhibitors, cell viability; series mostly up to 57.1 µM; activity change, negative = cytotoxicity: at the top concentration
Source text: Spinocerebellar ataxia type 2 (SCA2) is a multisystem neurodegenerative disease caused by a dominantly-acting mutation leading to expansion of a polyQ domain in the ataxin-2 protein (ATXN2). SCA2 patients develop progressive ataxia and later lose function in other neuronal systems. Prominent parkinsonian signs develop in some patients. Similar to many neurodegenerative disorders, no symptomatic or disease-modifying treatments are known.
The primary objective of project is to identify compounds inhibiting ATXN2 expression and to test them for efficacy in SCA2 mouse models. To this end, in a collaboration between Dr. Daniel Scoles and scientists at NCGC, a cell-based assay adapted to high-throughput screening has been developed to screen the NIH Molecular Libraries Small Molecule Repository (MLSMR). Confirmed qHTS active compounds will be tested for toxicity against the human neuron-like SH-SY5Y cell line. This line is the parental cell type used to generate the transgenic line used in the primary assay, and so should provide an isogenic control to test the inherent toxicity of qHTS actives.
NIH Chemical Genomics Center [NCGC]
NIH Molecular Libraries Probe Centers Network [MLPCN]
Assay Submitter (PI): Stefan Pulst and Daniel Scoles, University of Utah
HEK293 cultured cells will be dosed with titrated compounds and incubated for 72 hr at 37 degrees C. Toxicity will be assessed using the CellTiter Glo kit (Promega), which uses intracellular ATP concentration as a viability marker.
% is set by controls: 0 for no effect and ±100 for the full control effect; potency is the fitted concentration of half-maximal effect.

Structure (SMILES)	activity change, negative = cytotoxicity [%]	Potency
Brc1c(NC2=NCCN2)ccc2nccnc12	-5.91	
CN(C(=O)CCCOc1ccc2[nH]c(=O)ccc2c1)C1CCCCC1	-11.9	
Cc1scc2c1N(C(=O)CN1CCN(C)CC1)c1ccccc1NC2=O	-5.43	
c1cnc(N2CCN(Cc3ccc4c(c3)OCO4)CC2)nc1	-5.82	
NC(=O)c1ncn([C@@H]2O[C@H](CO)[C@@H](O)[C@H]2O)c1O	-16.3	
C[N+](C)(C)CCOC(=O)CCC(=O)OCC[N+](C)(C)C	6.21	
CCn1nc(C(=O)O)c(=O)c2cc3c(cc21)OCO3	-2.07	
CC(=O)Oc1cc(C(C)C)c(OCCN(C)C)cc1C	-22.1	
CC[N+](C)(C)c1cccc(O)c1	-7.42	
C[N+](C)(C)CCCCCCCCCC[N+](C)(C)C	-4.4	
NS(=O)(=O)c1cc2c(cc1Cl)NC(C1CC3C=CC1C3)NS2(=O)=O (stereo not given)	-6.6	
COCC(=O)O[C@]1(CCN(C)CCCc2nc3ccccc3[nH]2)CCc2cc(F)ccc2[C@@H]1C(C)C		28.2 µM (active)
COCCc1ccc(OCC(O)CNC(C)C)cc1 (stereo not given)	-17.3	
CC(=O)OCC1=C(C(=O)O)N2C(=O)[C@@H](NC(=O)Cc3cccs3)[C@H]2SC1	-16.5	
CCCN(CCC)C(=O)C(CCC(=O)O)NC(=O)c1ccccc1 (stereo not given)	-16.4	
CSc1ccc(C(=O)c2[nH]c(=O)[nH]c2C)cc1	17.2	
C#CCN(C)CCCOc1ccc(Cl)cc1Cl	-12.9	
CCN(CC)CC(=O)Nc1c(C)cccc1C	-11	
COC(=O)C1=C(C)NC(C)=C(C(=O)OCCN(C)Cc2ccccc2)C1c1cccc([N+](=O)[O-])c1 (stereo not given)		20 µM (active)
NC(N)=NC(=O)Cc1c(Cl)cccc1Cl	-18.8	

Structure (SMILES)	activity change, negative = cytotoxicity [%]	Potency
O=C(O)CN(CCOCCOCCN(CC(=O)O)CC(=O)O)CC(=O)O	-15.6	
Cc1nc2sccn2c(=O)c1CCN1CCC(=C(c2ccc(F)cc2)c2ccc(F)cc2)CC1	-11.3	
Cc1ccc(Cl)c(Nc2ccccc2C(=O)O)c1Cl	-16.9	
C[N+](C)(C)CCOC(N)=O	-3.6	
CC(C)NNC(=O)c1ccncc1	-1.63	
CCN(CC)CCNC(=O)c1ccc(NC(C)=O)cc1	10.3	
CC(N=C(NC#N)Nc1ccncc1)C(C)(C)C (stereo not given)	6.75	
CCCN1C[C@H](CSC)C[C@@H]2c3cccc4[nH]cc(c34)C[C@H]21	-20.8	
O=C1CC2(CCCC2)CC(=O)N1CCCCN1CCN(c2ncccn2)CC1	-10.4	
C[C@]12C=CC(=O)C=C1CC[C@H]1[C@@H]3C[C@@H](O)[C@](O)(C(=O)CO)[C@@]3(C)C[C@H](O)[C@@]12F	-5.04	
CCO/C([O-])=N/c1c[n+](N2CCOCC2)no1	-10.9	
CO[C@@]1(NC(=O)CSCC#N)C(=O)N2C(C(=O)O)=C(CSc3nnnn3C)CS[C@@H]21	-12.7	
C[n+]1cc2c3c(ccc2c2ccc4cc5c(cc4c21)OCO5)OCO3		3.55 µM (active)
C=CCc1ccccc1OCC(O)CNC(C)C (stereo not given)	-21.9	
CC(=O)[C@@]1(O)CC[C@H]2[C@@H]3CCC4=CC(=O)CC[C@]4(C)[C@H]3CC[C@@]21C	-13	
CC(C)NCC(O)c1cc(O)cc(O)c1 (stereo not given)	-3.88	
CCN(CC)CCNC(=O)c1cc(S(C)(=O)=O)ccc1OC	5.57	
O=C(O)CP(=O)(O)O	-14.2	
CN1C(=O)CC[C@H]1c1cccnc1	-6.27	
CN(C)CCOC(=O)COc1ccc(Cl)cc1	19.4	

— PubChem BioAssay (NCATS)
